# Results from PubChem BioAssay AID602137 (NMMLSC, 2011).
# Active and inactive are the calls of the source.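 The calls were made as follows: active = EC50 at most 10 µM with percent response changing by at least 30% across doses, from a valid fit; inactive = the rest.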
# Test: disruption of GST–glutathione bead interaction – biochemical, flow cytometry beads, round 1, counter-screen for Rab7 GTPase inhibitor project, SAR follow-up (AID 602137)
# Conditions: GST-GFP on GSH beads; series mostly up to 100 µM
row,SMILES,outcome
1,CC1(C)Cc2c(sc(NC(=S)NC(=O)c3ccccc3)c2C(=O)O)CO1,inactive
2,CC1(C)Cc2c(sc(NC(=S)NC(=O)c3cccc(F)c3)c2C(=O)O)CO1,inactive
3,CCOC(=O)c1c(NC(=O)Nc2ccc(C)cc2)sc2c1CCN(C)C2,inactive
4,CC1(C)Cc2c(sc(NC(=O)Cc3ccccc3)c2C(=O)O)CO1,inactive
5,CC1(C)Cc2c(sc(NC(=O)NC(=O)c3ccccc3)c2C(=O)O)CO1,inactive
6,O=C(C#Cc1ccccc1)c1cccc([N+](=O)[O-])c1,inactive
7,NS(=O)(=O)c1ccc(N2N=C(c3ccccc3)CC2c2ccccc2)cc1 (stereo not given),inactive
8,CC(C)(C)OC(=O)c1c(NC(=S)NC(=O)c2ccccc2)sc2c1CCOC2,inactive
9,CCOC(=O)c1c(NC(=O)NC(C)(C)C)sc2c1CCN(C)C2,inactive
10,CC1(C)Cc2c(sc(NC(=S)NC(=O)c3ccccc3F)c2C(=O)O)CO1,inactive
11,CC1Cc2c(sc(NC(=S)NC(=O)c3ccccc3)c2C(=O)O)CO1 (stereo not given),inactive
12,Cc1ccc(Nc2nc3sc4c(c3c(=O)o2)CCN(C)C4)cc1,inactive
13,COC(=O)c1c(N)sc2c1CC(C)(C)OC2,inactive
14,CC1(C)Cc2c(sc(NC(=S)NC(=O)c3cccc(Br)c3)c2C(=O)O)CO1,inactive
15,CN1CCc2c(sc(NC(=O)Nc3ccc(F)cc3)c2C(=O)O)C1,inactive
16,CCOC(=O)c1c(N)sc2ccccc12,inactive
17,O=C(NC(=S)Nc1sc2c(c1C(=O)O)CCOC2)c1ccccc1,inactive
18,COc1cccc(C(=O)NC(=S)Nc2sc3c(c2C(=O)O)CC(C)(C)OC3)c1,inactive
19,CCOC(=O)c1c(NC(=S)Nc2ccccc2)sc2c1CC(C)(C)OC2,inactive
20,COc1ccc(C2CC(c3ccccc3)=NN2c2ccc(S(N)(=O)=O)cc2)cc1 (stereo not given),inactive
21,Cc1ccc(NC(=O)Nc2sc3c(c2C(=O)O)CCN(C)C3)cc1,inactive
22,CCOC(=O)c1c(NC(=O)Nc2ccc(F)cc2)sc2c1CCN(C)C2,inactive
23,COc1ccc(C(=O)NC(=S)Nc2sc3c(c2C(=O)O)CC(C)(C)OC3)cc1,inactive
24,CCOC(=O)c1c(NC(=S)NC(=O)c2ccccc2)sc2ccccc12,inactive
25,CC1(C)CCc2sc(NC(=S)NC(=O)c3ccccc3)c(C(=O)O)c2C1,inactive
26,COC(=O)c1c(NC(=S)NC(=O)c2ccccc2)sc2c1CC(C)(C)OC2,inactive
27,CC1(C)Cc2c(sc(NC(=S)NC(=O)c3ccccc3Br)c2C(=O)O)CO1,inactive
28,CC1(C)Cc2c(sc(NC(=S)NC(=O)c3ccc(Br)cc3)c2C(=O)O)CO1,inactive
29,CN1CCc2c(sc3nc(Nc4ccc(F)cc4)oc(=O)c23)C1,inactive
30,CC1(C)Cc2c(sc(NC(=S)Nc3ccccc3)c2C(=O)O)CO1,inactive
